# Screening results: PubChem BioAssay, several laboratories
# This is a sample that favours compounds with a hit; in the whole collection about 3.4% have one here.
# TWEAK-Fn14 inh: inhibitors of TWEAK-Fn14 interaction signaling; TWEAK-stimulated Fn14 reporter cells, luciferase luminescence, 8 h; inhibition, % at 10 µM; hit rate 2% among 360,000; AID 1159606; in the data active = inhibition above about 50%
# Shn3 inh set2: reduces Shn3 3'UTR luciferase signal in osteoblasts. AID 588674. Clone20 osteoblast Shn3 3'UTR firefly luciferase, 24 h. hit rate 0.52% among 360,000. inhibition, % at 12.5 µM;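 active = mean inhibition of at least 75% with every replicate also reaching 75%; inconclusive = mean inhibition at least 75% but some replicate below; inactive = mean inhibition below 75%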;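 note: 0% = median of neutral control wells and 100% = pilot-screen positive control compound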
# MITF TRPM1 inh: inhibitors of MITF-driven TRPM1 promoter in melanoma cells; hit rate 0.83% among 330,000; inhibition, % at 12.5 µM; SK-MEL-5 TRPM1 promoter luciferase, 24 h; AID 488899;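 active = mean inhibition across replicates of 60% or more, whatever share of single replicates reaches that level; inconclusive = some that reach 60%, reason not given; inactive = mean inhibition across replicates below 60%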
# TROY NFkB inh: inhibitors of TROY-dependent NF-kB signaling; Q293 LMP1-TROYcd NF-kB luciferase reporter, 4 h; inhibition, % at 10 µM; hit rate 0.98% among 360,000;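 active = compounds whose plate-normalised and pattern-corrected inhibition of the luciferase reporter signal at the single screening dose is 50% or more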
# LMP1 NFkB inh: Epstein-Barr LMP1 NF-kappaB reporter inhibition; LMP1-induced NF-kappaB luciferase reporter cells, luminescence; inhibition, % at 12.5 µM; hit rate 0.69% among 350,000; AID 504558; in the data active = inhibition above about 41%; inconclusive = no clear call, values can overlap the other calls;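 note: 0% = neutral control wells and 100% = reference inhibitor control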
# HIF-2a block: blocks HIF-2a reporter activity | hit rate 0.72% among 360,000 | 786-0 RCC cells HIF-2a reporter, luciferase luminescence, overnight | inhibition, % at 18.8 µM | AID 624352;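 active = inhibition of the luminescence signal of 40% or more relative to plate controls, in a single-dose primary screen at 18.75 µM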
# Mdm2 MdmX conf: Mdm2/MdmX (human) interaction inhibition, confirmed. SaOS-2 split-luciferase Mdm2/MdmX complementation, luminescence. shares compounds with HIF-2a block. hit rate 99% among 740. inhibition, % at 8 µM;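 active = mean inhibition of the luminescence signal across two replicates at or above 26 percent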
# Target sequence (O15151 whole entry, looked up): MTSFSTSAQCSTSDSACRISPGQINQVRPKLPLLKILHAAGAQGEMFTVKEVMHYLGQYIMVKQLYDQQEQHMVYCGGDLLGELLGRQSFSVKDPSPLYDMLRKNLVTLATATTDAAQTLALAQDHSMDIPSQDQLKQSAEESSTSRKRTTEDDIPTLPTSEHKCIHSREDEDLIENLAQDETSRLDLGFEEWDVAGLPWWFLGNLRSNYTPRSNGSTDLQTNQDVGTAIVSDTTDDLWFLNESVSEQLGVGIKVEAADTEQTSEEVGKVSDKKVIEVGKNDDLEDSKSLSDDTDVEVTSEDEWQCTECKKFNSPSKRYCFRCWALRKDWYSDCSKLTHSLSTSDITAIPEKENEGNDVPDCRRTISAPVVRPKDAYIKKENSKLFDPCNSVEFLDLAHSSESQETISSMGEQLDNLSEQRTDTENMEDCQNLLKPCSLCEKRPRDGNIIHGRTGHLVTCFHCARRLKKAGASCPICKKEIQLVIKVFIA
# Target sequence (Q00987 whole entry, looked up): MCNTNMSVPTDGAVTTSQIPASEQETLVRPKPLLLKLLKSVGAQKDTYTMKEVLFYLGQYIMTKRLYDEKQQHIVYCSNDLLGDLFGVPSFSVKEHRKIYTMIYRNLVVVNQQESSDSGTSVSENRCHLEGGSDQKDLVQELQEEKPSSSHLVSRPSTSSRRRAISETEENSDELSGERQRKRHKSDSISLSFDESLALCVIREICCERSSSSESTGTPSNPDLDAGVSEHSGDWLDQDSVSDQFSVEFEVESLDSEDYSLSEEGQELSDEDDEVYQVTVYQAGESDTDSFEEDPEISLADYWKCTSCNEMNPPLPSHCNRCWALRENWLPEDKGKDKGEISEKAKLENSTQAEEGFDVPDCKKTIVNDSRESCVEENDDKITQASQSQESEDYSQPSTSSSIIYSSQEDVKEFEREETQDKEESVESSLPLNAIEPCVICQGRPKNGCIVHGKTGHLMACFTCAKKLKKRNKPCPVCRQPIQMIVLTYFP
# HIF-2a inh conf: confirmation of HIF-2a inhibitors; shares compounds with HIF-2a block; 786-0 RCC cells, HIF-2a luciferase reporter luminescence, overnight; inhibition, % at 18.8 µM; hit rate 56% among 1,800; AID 651580;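 active = mean inhibition across four replicates of at least 40 percent at the single tested concentration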
# HIF-1a counter: HIF-1a inhibition counter-screen for HIF-2a hits; shares compounds with HIF-2a block; MiaPaCa-2 HIF-1a luciferase reporter, desferoxamine, overnight; inhibition, % at 18.8 µM; hit rate 72% among 1,800;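 active = mean inhibition of the reporter signal across four replicates at the single tested dose of 50% or more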
# Active calls of the source: *; ? = inconclusive; / = not tested or not shown.
SMILES,TWEAK-Fn14 inh,Shn3 inh set2,MITF TRPM1 inh,TROY NFkB inh,LMP1 NFkB inh,HIF-2a block,HIF-2a inh conf,HIF-1a counter,others
O=C(CN1C(=O)c2ccccc2S1(=O)=O)c1ccc(F)cc1,91*,80,39,73*,69*,57*,64*,59*,
O=C(NC1CCCC1)C(c1ccccc1)n1c(CSCCOc2ccccc2)nc2ccccc21 (stereo not drawn),/,/,/,/,/,65*,79*,66*,
COc1ccc(OC)c2sc(NC(=O)CCSc3ccccc3)nc12,20,19,-5,-7,-1,4,/,/,
CC(C)(C)C(=O)Cn1ncc(N2CCCC2)c(Br)c1=O,6,-41,-41,-37,-13,-160,/,/,
Cc1noc2ncnc(Sc3ccccc3Cl)c12,17,-10,20,54*,-1,67*,10,24,
CC(=O)Nc1ccc(Nc2cc(N3CCOCC3)c3nonc3c2[N+](=O)[O-])cc1,-11,-8,13,-3,6,42*,5,76*,
CCCCCCCC[n+]1cccc(C(=O)N(CC)CC)c1,18,-1,14,4,-2,18,/,/,
CCC(C)(C)c1ccc(OCCCC[n+]2cccc(C)c2C)c(C(C)(C)CC)c1,52*,/,71*,39,7,88*,77*,107*,Mdm2 MdmX conf=103*
O=S(=O)(CCSc1nc2ccccc2o1)c1nc2ccccc2s1,91*,-20,54,67*,0,57*,70*,90*,
COC(=O)C1=C(C)N(c2cc(C)cc(C)c2)/C(=C/c2ccc(O)cc2)C1=O,58*,60,1,13,52*,44*,24,61*,
C=C1C(C(=O)N2CCN(C)CC2)C1C(=O)N1CCN(C)CC1 (stereo not drawn),3,7,-6,10,8,0,/,/,
C(=N\Nc1ccc2ccccc2n1)/c1ccc2c(c1)OCCO2,101*,32,90*,88*,61*,71*,91*,100*,
CCCc1cc(=O)[nH]c(SCC(=O)Nc2oc(C)c3c(C)n[nH]c(=O)c23)n1,16,15,15,-7,-2,3,/,/,
CCCC1CCC(C(=O)n2nc(N)c3cc4ccc(OC)cc4nc32)CC1 (stereo not drawn),30,-2,/,18,6,15,/,/,
O=C(Nc1ccccc1)C1=C(c2ccccc2)S(=O)(=O)CCS1(=O)=O,88*,95*,81*,87*,72*,72*,45*,86*,
CC(C)(C)C(=O)Cn1ncc(Cl)c(Cl)c1=O,97*,34,91*,3,1,95*,-12,106*,
C=C1C(=O)OC2C=C(CO)C3OC3C3OC3(C)CC(OC(=O)/C(=C/C)COC(C)=O)C12 (stereo not drawn),83*,93*,84*,3,70*,85*,93*,107*,
Cc1ccc(/C=C2\SC(=S)N(CCCC(=O)Nc3ccc(O)cc3)C2=O)cc1,8,17,23,-53,39,80*,/,/,Mdm2 MdmX conf=57*
NC(=S)N/N=C1\c2ccccc2-c2c(C(=O)O)cccc21,7,-1,-12,23,-12,7,/,/,
Cc1nn(CC(=O)NC(C)C(C)C)c(C)c1S(=O)(=O)N1CCCCC1 (stereo not drawn),12,4,-7,-10,4,8,/,/,
Cc1ccc(C2=NN(C(=O)CCl)C(c3cccs3)C2)o1 (stereo not drawn),48,9,73*,-44,35,84*,2,51*,Mdm2 MdmX conf=101*
Cc1ccccc1C(=O)NCC(=O)OCCCOC(=O)CNC(=O)c1ccccc1C,-1,-12,9,3,1,3,/,/,
COC(=O)C(=Cc1ccccc1[N+](=O)[O-])C(=O)OC,69*,39,26,11,-36,77*,72*,59*,
O=C(O)c1cccc(-c2csc(C(O)c3ccccc3)n2)c1 (stereo not drawn),-10,-52,/,-49,/,-53,/,/,
